Inconclusive results are not listed. Where a call stands in place of a potency, no number is given. Activity calls are given as the source filed them. Unless noted, calls follow the shape of the dose curve; as a rule, active = well fitted curve in the direction sought with a large enough effect; inconclusive = small, poorly fitted or top-dose-only effect, or another doubt; inactive = no such curve, though single readings can be large; an effect the other way counts as inactive or inconclusive.
How the values were obtained:
[1] = qHTS of Trypanosoma Brucei Inhibitors: LOPAC Validation (AID 624147)
Summary of the method: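 Readout: single end-point luminescence (Kinase-Glo Plus, 10 min). Reaction conditions were TbPYK/substrate plus 130 uM ADP, 45 min at RT, pH 7.2 TEA buffer. No-enzyme wells served as controls, and data were normalized before concentration-response fitting.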

[2] = biological target: Glucagon-like peptide 1 receptor (Homo sapiens) (UniProt P43220); experiment: qHTS of GLP-1 Receptor Agonists: LOPAC Validation (AID 624148);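 also: higher luminescence signal means agonism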
Summary of the method: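 HEK293 cells stably co-expressing GLP-1R and a cAMP-responsive luciferase reporter, plated 12 hours before compound, then incubated 4-6 hr at 37 deg C. Luminescence read 12 min after detection reagent.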

[3] = qHTS of Nrf2 Activators: LOPAC Validation (AID 624149)
Summary of the method: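 AREc32_Fluc cells, 1000/well in OPTI-MEM with 5% FBS, grown overnight, then exposed to compounds for 24 hr at 37 deg C, 5% CO2. ARE-driven firefly luciferase read by Steady-Glo luminescence after 30 min at RT.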

[4] = HTS Assay for Allosteric Antagonists of the Human D2 Dopamine Receptor: Hit Validation in HTRF (AID 624455);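 also: stable D1 dopamine receptor cell line scored for blocking the D1 response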
Summary of the method: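 Hit validation in cells stably expressing the D1 dopamine receptor, run in HTRF format. Compounds were tested for their ability to inhibit the D1-mediated response.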

[5] = S16 Schwann cell PMP22 intronic element firefly luciferase assay (AID 624032); also: nearly all actives have a fitted effect of over 30% in size; also: potency is read from the fitted curve at half-maximal effect
Summary of the method: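 Rat S16 Schwann cells stably carrying firefly luciferase driven by a PMP22 intronic element, in 10% FBS, treated 24 h at 37 C. ONE-Glo luminescence normalized to PTC124 control and DMSO (0%); curves classed by r2, magnitude and activity.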

[6] = S16 Schwann cell PMP22 intronic element beta-lactamase assay (AID 624044; calls by dose curve; also: nearly all actives have a fitted effect of over 15% in size; also: potency is read from the fitted curve at half-maximal effect)
Summary of the method: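 Rat S16 Schwann cells with beta-Lac driven by a PMP22 intronic element, compound-treated 24 h at 37 °C. LiveBLAzer FRET B/G read: 460 nm normalized to potassium clavulanate vs DMSO; 535 nm FRET as viability; concentration-effect curves classified.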

[7] = biological target: Glutaminase kidney isoform, mitochondrial (Homo sapiens) (UniProt O94925); experiment: qHTS for Inhibitors of Glutaminase (GLS): LOPAC Validation (AID 624146);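 also: glutamate product detected by oxidase and peroxidase coupled Amplex red fluorescence gain; nearly all actives have a fitted effect of over 60% in size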
Summary of the method: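 Human kidney-isoform GLS in 45 mM KH2PO4 pH 8.2, 0.02% Tween-20, with compound, started with 1mM L-Glutamine (added stock). Glutamate oxidase/HRP/Amplex red coupled fluorescence read at start and after 30 min at RT.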

[8] = Cell Proliferation Assay against the TMD8 Cell Line (AID 651645); conditions: TMD8 DLBCL cell line proliferation/viability; at 46.1 µM (top of the series);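 also: cells exposed to compound for 48 h before reading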
Summary of the method: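 Luminescent ATP read-out (CellTiter-Glo, 15 min RT) after 48 h compound exposure of log-growing TMD8 cells at 37C; percent activity scaled between DMSO as 100% and 9.2 uM bortezomib final as 0%.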

[9] = Cell Proliferation Assay against the HBL1 Cell Line (AID 651646); conditions: HBL1 DLBCL cells; at 46.1 µM (top of the series);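 also: cells exposed to compound for 48 h before reading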
Summary of the method: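 HBL1 ABC DLBCL cells, 500/well in RPMI with 5% FBS, treated for 48 h at 37C. Viability read by CellTiter-Glo luminescence, normalized to DMSO as 100% and 9.2 uM bortezomib as 0%.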

[10] = Cell Proliferation Assay against the TMD8 Cell Line (Caspase readout at 16 hrs) (AID 651712); conditions: TMD8 lymphoma cells, caspase activation luminescence; also: potency is read from the fitted curve at half-maximal effect
Summary of the method: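 TMD8 cells in RPMI with 5% FBS were treated with compound for 16 h at 37 C, then caspase 3/7 activation was read by Caspase-Glo luminescence. Percent activity was scaled to DMSO (0%) and 9.2 uM bortezomib final (100%).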

Chain of Glutaminase kidney isoform, mitochondrial (Homo sapiens) (O94925 whole entry, looked up, canonical isoform): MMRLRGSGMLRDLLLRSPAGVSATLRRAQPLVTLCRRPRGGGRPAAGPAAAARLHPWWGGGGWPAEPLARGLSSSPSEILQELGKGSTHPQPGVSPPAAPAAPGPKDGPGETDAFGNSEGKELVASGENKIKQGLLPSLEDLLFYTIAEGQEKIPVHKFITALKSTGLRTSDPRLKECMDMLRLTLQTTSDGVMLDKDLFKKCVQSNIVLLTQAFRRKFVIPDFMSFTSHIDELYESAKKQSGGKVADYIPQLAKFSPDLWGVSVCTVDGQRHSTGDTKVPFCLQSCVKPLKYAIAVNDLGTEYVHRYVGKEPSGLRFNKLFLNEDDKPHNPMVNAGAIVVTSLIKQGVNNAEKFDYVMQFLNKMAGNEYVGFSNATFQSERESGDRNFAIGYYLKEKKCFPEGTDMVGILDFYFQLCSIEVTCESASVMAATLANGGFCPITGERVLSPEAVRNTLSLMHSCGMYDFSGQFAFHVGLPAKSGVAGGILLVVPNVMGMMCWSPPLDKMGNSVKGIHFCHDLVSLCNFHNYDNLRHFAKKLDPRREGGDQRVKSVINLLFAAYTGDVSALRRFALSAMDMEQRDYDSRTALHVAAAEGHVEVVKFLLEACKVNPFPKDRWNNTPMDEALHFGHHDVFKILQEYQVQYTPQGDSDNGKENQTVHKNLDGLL
Chain of Glucagon-like peptide 1 receptor (Homo sapiens) (P43220 whole entry, looked up): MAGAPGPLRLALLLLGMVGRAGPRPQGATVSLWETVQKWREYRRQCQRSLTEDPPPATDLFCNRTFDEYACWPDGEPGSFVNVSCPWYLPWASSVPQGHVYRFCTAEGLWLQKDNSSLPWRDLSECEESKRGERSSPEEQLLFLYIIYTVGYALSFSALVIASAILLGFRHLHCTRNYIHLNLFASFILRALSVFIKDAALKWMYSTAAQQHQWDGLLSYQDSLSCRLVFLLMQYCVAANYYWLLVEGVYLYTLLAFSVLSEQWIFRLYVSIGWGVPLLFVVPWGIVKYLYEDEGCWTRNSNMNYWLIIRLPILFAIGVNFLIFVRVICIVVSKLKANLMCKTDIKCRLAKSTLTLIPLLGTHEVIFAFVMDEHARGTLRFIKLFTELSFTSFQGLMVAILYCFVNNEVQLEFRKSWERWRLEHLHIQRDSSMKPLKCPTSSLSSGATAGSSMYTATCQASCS

CC(C)N(CCC(=O)c1ccc2ccccc2c1)Cc1ccccc1
outcome [1]: inactive | outcome [2]: inactive | outcome [3]: inactive | outcome [4]: inactive

CN1CCCN(C(c2ccccc2)c2ccc(Cl)cc2)CC1 (stereo not given)
Potency [5]: 28.7 µM (active) | Potency [6]: inactive

N[C@@H](Cn1ccc(=O)c(O)c1)C(=O)O
outcome [1]: inactive | outcome [2]: inactive | outcome [3]: inactive | outcome [4]: inactive

O=[N+]([O-])c1ccc(-c2nc(-c3ccc(F)cc3)c(-c3ccncc3)[nH]2)cc1
Potency [7]: inactive | outcome [1]: inactive | outcome [2]: inactive | outcome [3]: inactive | outcome [4]: inactive

O=C1NC(=O)/C(=C/c2ccc3c(c2)OC(F)(F)O3)S1
Potency [7]: inactive | outcome [1]: inactive | outcome [2]: inactive | outcome [3]: inactive | outcome [4]: inactive

Nc1c2ccccc2nc2ccccc12
Potency [5]: inactive | Potency [6]: 22.4 µM (active)

CCN(CC)CCNC(=O)c1ccc(NS(C)(=O)=O)cc1
Potency [7]: inactive | outcome [1]: inactive | outcome [2]: inactive | outcome [3]: inactive | outcome [4]: inactive

COc1ccccc1N1CCN(CCN2C(=O)CC3(CCCC3)CC2=O)CC1
Potency [7]: inactive | outcome [1]: inactive | outcome [2]: inactive | outcome [3]: inactive | outcome [4]: inactive

O=C1NC(c2cccc([N+](=O)[O-])c2)=CCN1c1ccccc1O
outcome [1]: inactive | outcome [2]: inactive | outcome [3]: inactive | outcome [4]: inactive

CN(C)c1cc2c(Nc3ccc4c(cnn4Cc4ccccc4)c3)ncnc2cn1
outcome [1]: inactive | outcome [2]: inactive | outcome [3]: inactive | outcome [4]: inactive

CCCCCCCCCCCCCC[N+](C)(C)C
Potency [6]: 25.1 µM (active)

CN1CCC(Nc2ncc3ncnc(Nc4ccc(F)c(Cl)c4)c3n2)CC1
Potency [5]: 36.1 µM (active)

C[C@@H](O[C@H]1OCCN(Cc2n[nH]c(=O)[nH]2)[C@H]1c1ccc(F)cc1)c1cc(C(F)(F)F)cc(C(F)(F)F)c1
viability (% of control) [8]: 8.07% | viability, percent of control [9]: 8.93% | Potency [10]: 11.8 µM (active)
